Screens (PubChem)
Fam108B inh: blocks mouse Fam108B hydrolase in RBBP9 counter-screen; recombinant Fam108B, FP-Rh probe fluorescence polarization; inhibition, % at 9.51 µM; 0.33% of 300,000 active; AID 1947;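 active = inhibition above the screen mean inhibition plus 3 SD, computed separately per campaign, cut at about 18% in these data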;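 also: inhibitors lower polarization as less probe binds the enzyme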
PAFAH2 FP inh: inhibitors of human PAFAH2; Q99487; recombinant PAFAH2, FP-rhodamine activity probe, fluorescence polarization; inhibition, % at 3.39 µM; 0.99% of 340,000 active; AID 492956;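 active = inhibition above the mean over all tested compounds plus 3 SD, cut at about 30% in these data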;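 also: inhibitors block probe labeling of enzyme so polarization drops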
pPAFAH inh: inhibitors of human plasma PAF acetylhydrolase (pPAFAH). Q13093. recombinant pPAFAH, FP-rhodamine probe fluorescence polarization. inhibition, % at 3.39 µM. 1.5% of 330,000 active. AID 463082;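 active = inhibition above the mean inhibition across the screen plus 3 SD, cut at about 25% in these data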;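 also: inhibitors block binding of the rhodamine activity-based probe so polarization drops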
Target sequence (Q13093 whole entry, looked up): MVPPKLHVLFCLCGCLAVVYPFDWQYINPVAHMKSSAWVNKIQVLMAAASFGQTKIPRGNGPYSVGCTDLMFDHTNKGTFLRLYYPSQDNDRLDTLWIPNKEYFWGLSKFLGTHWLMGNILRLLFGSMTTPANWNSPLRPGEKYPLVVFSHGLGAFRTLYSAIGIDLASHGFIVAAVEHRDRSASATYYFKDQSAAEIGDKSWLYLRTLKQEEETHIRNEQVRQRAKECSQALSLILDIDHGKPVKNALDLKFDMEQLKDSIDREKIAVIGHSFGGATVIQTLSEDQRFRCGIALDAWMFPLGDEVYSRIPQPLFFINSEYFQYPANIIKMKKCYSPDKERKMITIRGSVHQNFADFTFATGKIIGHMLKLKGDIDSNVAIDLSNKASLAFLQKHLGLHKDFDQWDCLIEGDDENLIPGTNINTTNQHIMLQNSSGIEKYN
PAFAH1B3 inh: blocks human PAF acetylhydrolase 1B catalytic subunit 3; recombinant PAFAH1B3, FP-rhodamine probe, fluorescence polarization; inhibition, % at 3.39 µM; 0.28% of 340,000 active;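 active = inhibition above the screen-wide average of all tested compounds plus 3 SD, cut at about 25% in these data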
PME-1 inh: PME-1 (human) inhibition | Q9Y570 | recombinant PME-1, FP-Rh probe fluorescence polarization | inhibition, % at 5.9 µM | 0.53% of 320,000 active;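 active = inhibition above the campaign mean of all compounds plus 3 SD, cut at about 26% in these data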;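 also: competitive labeling of PME-1 active site by serine hydrolase directed probe; inhibitors block probe labeling so polarization falls and inhibition rises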
PAFAH1B2 FP inh: blocks human PAF acetylhydrolase 1b catalytic subunit 2; AID 492953; recombinant PAFAH1B2, FP-rhodamine activity probe, fluorescence polarization; 1.2% of 340,000 active; P68402; inhibition, % at 3.39 µM;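 active = inhibition above the mean of all tested compounds plus 3 SD, cut at about 24% in these data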
Hits are given with their value. Most compounds without a hit are left out; they make up all but 2.9% or so of the library.

For N#Cc1cc2c(nc1SCC(O)CS(=O)(=O)Cc1ccc(Cl)cc1)CCCC2 (stereo not given) the results were Fam108B inh inactive, PAFAH2 FP inh inactive, pPAFAH inh inactive, PAFAH1B3 inh inactive, PME-1 inh inactive and PAFAH1B2 FP inh 30.
For CN(C(=O)c1ccc(NC(=O)Cc2ccc(NC(=O)C3CCCN(C(=O)CCc4ccccc4)C3)cc2)cc1)C1CCCC1 (stereo not given) the results were PAFAH2 FP inh inactive, PAFAH1B3 inh inactive and PAFAH1B2 FP inh inactive.
C=CCn1c(SCc2nc3sc(C(=O)O)c(C)c3c(=O)[nH]2)nnc1-c1ccccc1 was read as Fam108B inh inactive, PAFAH2 FP inh inactive, pPAFAH inh inactive, PAFAH1B3 inh inactive, PME-1 inh inactive and PAFAH1B2 FP inh inactive.
For CCc1ccc2nc(SCC(=O)N3CC(=O)Nc4ccccc43)c(C#N)cc2c1 the results were Fam108B inh inactive, PAFAH2 FP inh inactive, pPAFAH inh inactive, PAFAH1B3 inh inactive, PME-1 inh 34 and PAFAH1B2 FP inh inactive.
`Cc1ccccc1NS(=O)(=O)c1ccc(NC(=O)c2ccco2)cc1` gave Fam108B inh inactive, PAFAH2 FP inh inactive, pPAFAH inh 29, PAFAH1B3 inh inactive, PME-1 inh inactive and PAFAH1B2 FP inh inactive.
Screening O=C1CS/C(=C\S(=O)(=O)c2ccc(Cl)cc2)N1 returned Fam108B inh inactive, PAFAH2 FP inh inactive, pPAFAH inh inactive, PAFAH1B3 inh inactive, PME-1 inh inactive and PAFAH1B2 FP inh 25.
`O=[N+]([O-])c1cc(C(F)(F)F)cc([N+](=O)[O-])c1Sc1n[nH]c(C(F)(F)F)n1` gave Fam108B inh inactive, PAFAH2 FP inh inactive, pPAFAH inh inactive, PAFAH1B3 inh inactive, PME-1 inh inactive and PAFAH1B2 FP inh inactive.
`Cc1cc(C(=O)OCC(=O)Nc2cccc(S(N)(=O)=O)c2)c(C)o1` gave PAFAH2 FP inh inactive, pPAFAH inh inactive, PAFAH1B3 inh inactive and PAFAH1B2 FP inh inactive.
CCOC(=O)c1nnc(-c2ccccc2)nc1N1CC(C)OC(C)C1 (stereo not given) was read as Fam108B inh inactive, PAFAH2 FP inh inactive, pPAFAH inh inactive, PAFAH1B3 inh inactive, PME-1 inh inactive and PAFAH1B2 FP inh inactive.
O=C(NCCC1CCCCN1S(=O)(=O)c1ccccc1)C(=O)NCc1ccc(F)cc1 (stereo not given) was read as Fam108B inh inactive, PAFAH2 FP inh inactive, pPAFAH inh inactive, PAFAH1B3 inh inactive, PME-1 inh inactive and PAFAH1B2 FP inh 27.
Screening Cc1ccc(Nc2nnc(SCC(=O)Nc3cc(C(=O)O)ccc3C)s2)c(C)c1 returned Fam108B inh inactive, PAFAH2 FP inh inactive, pPAFAH inh inactive, PAFAH1B3 inh inactive, PME-1 inh inactive and PAFAH1B2 FP inh inactive.
C#CCN(C[C@@H](CC(C)C)NC(=O)OC(C)(C)C)S(=O)(=O)c1ccc(Br)cc1F was read as PAFAH2 FP inh inactive, PAFAH1B3 inh inactive and PAFAH1B2 FP inh inactive.
`COc1ccc(CCNC(=O)c2cc(-c3cc(Cl)ccc3O)n[nH]2)cc1OC` gave Fam108B inh inactive, PAFAH2 FP inh inactive, pPAFAH inh inactive, PAFAH1B3 inh inactive, PME-1 inh inactive and PAFAH1B2 FP inh inactive.
CCCNC(=O)C1CCN(S(=O)(=O)c2ccc(Br)cc2)CC1 was read as Fam108B inh inactive, PAFAH2 FP inh inactive, pPAFAH inh inactive, PAFAH1B3 inh inactive, PME-1 inh inactive and PAFAH1B2 FP inh 25.
Screening CCS(=O)(=O)c1ccc(O)c(NC(=O)c2ccc(S(=O)(=O)N3CCCCCC3)cc2)c1 returned PAFAH2 FP inh inactive, pPAFAH inh 28, PAFAH1B3 inh inactive and PAFAH1B2 FP inh inactive.
For CNC(=O)c1c(NC(=O)c2ccc(S(=O)(=O)N3CCCC3)cc2)sc2c1CCN(C(C)C)C2 the results were Fam108B inh inactive, pPAFAH inh inactive and PME-1 inh 34.
O=C(CSc1ccccc1)N/N=C/c1ccccc1O was read as Fam108B inh inactive, PAFAH2 FP inh inactive, pPAFAH inh inactive, PAFAH1B3 inh inactive, PME-1 inh inactive and PAFAH1B2 FP inh 27.
Screening Cc1cccc(OCCC(=O)OCC(=O)Nc2c(C)nn(-c3ccccc3)c2C)c1 returned Fam108B inh inactive, PAFAH2 FP inh inactive, pPAFAH inh 29.1, PAFAH1B3 inh inactive, PME-1 inh inactive and PAFAH1B2 FP inh inactive.
COc1ccc2ccc3c(c2c1)N=CC1(O3)N(C)c2ccccc2C1(C)C (stereo not given) was read as Fam108B inh inactive, PAFAH2 FP inh inactive, pPAFAH inh 33, PAFAH1B3 inh inactive, PME-1 inh inactive and PAFAH1B2 FP inh inactive.
Screening Cc1ccc(C(=O)OCC(=O)N2CCCc3ccccc32)cc1C returned PAFAH2 FP inh inactive, PAFAH1B3 inh inactive and PAFAH1B2 FP inh inactive.
